Pf apPOL block: Pf-apPOL DNA polymerase inhibition; Recombinant Pf-apPOL, molecular beacon fluorescence, 1.5 h; 0.25% of 210,000 active; inhibition, % at 10 µM
mHTT-CaM PPI inh: mHTT-calmodulin interaction abrogation | inhibition, % at 15 µM | 3.6% of 190,000 active | AlphaScreen His-mHTT/GST-CaM binding, luminescence | AID 1671202 | P42858;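 also: 0% = both proteins with DMSO and 100% = one protein alone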
An asterisk follows results filed as active. An excerpt weighted towards active compounds, which were near 3.6% of everything screened. Rule as the data show it: active = inhibition above about 50%; inactive = the rest.

Screening O=C(Nc1ccc(S(=O)(=O)Nc2nccs2)cc1)C(Cl)Cl returned Pf apPOL block -6 and mHTT-CaM PPI inh 7.
`COc1nn(C)cc1C(=O)Nc1nnc(COc2ccccc2)o1` gave Pf apPOL block -7 and mHTT-CaM PPI inh 66*.
For Cn1c(NN)nc2sc3c(c2c1=O)CC(C)(C)OC3 the results were Pf apPOL block -4 and mHTT-CaM PPI inh 36.
Screening COc1ccccc1C1CC(c2ccc(Cl)cc2)Nc2ncnn21 (configuration not stated) returned Pf apPOL block -3 and mHTT-CaM PPI inh 54*.
Screening COc1cc(/C=C2\SC(=Nc3ccccc3)NC2=O)cc(OC)c1OC returned Pf apPOL block -16 and mHTT-CaM PPI inh 18.
Screening CN(C)c1ccc(NC(=O)Oc2ccccc2)cc1 returned Pf apPOL block -2 and mHTT-CaM PPI inh 33.
Screening Cc1cccc(Cl)c1CNC(=O)c1c(C)noc1-c1ccncc1 returned Pf apPOL block 4 and mHTT-CaM PPI inh -1.
`Clc1cccc(C2Oc3ccccc3C3CC(c4ccccc4)=NN32)c1Cl` (configuration not stated) gave mHTT-CaM PPI inh -9.
Screening CCn1ccc2oc(C)c(C(=O)N3CCC(C)CC3)c2c1=O returned Pf apPOL block 0 and mHTT-CaM PPI inh -10.
Cc1c(-c2noc(-c3ccc(F)cc3)n2)nnn1Cc1ccccc1 was read as Pf apPOL block -1 and mHTT-CaM PPI inh -12.
For Cc1cc(C)n2nc(SCc3c(F)cccc3Cl)nc2n1 the results were Pf apPOL block -8 and mHTT-CaM PPI inh 14.
O=C(c1cccc(CN2CCN(c3nc(-c4ccccc4)ns3)CC2)c1)N1CCC(O)CC1 was read as Pf apPOL block -18.
CC(C)(C)C(=O)CSc1nc(-c2cccnc2)c(C#N)c(=O)[nH]1 was read as Pf apPOL block -2.
For CC/C(=C/c1ccccc1)c1cccc2[nH]c3c(OC)cccc3c12 the results were Pf apPOL block -5 and mHTT-CaM PPI inh 54*.
For O=C(NCc1ccco1)N1CCC2(CC1)Nc1cc(F)ccc1-n1cccc12 the results were Pf apPOL block 3 and mHTT-CaM PPI inh 47.
`COCCN1C(=O)c2ccccc2C(C(=O)Nc2ccccc2OC)C1c1ccc(F)cc1` (configuration not stated) gave Pf apPOL block -4 and mHTT-CaM PPI inh 2.
Cc1cc2c(cc1C)N[C@]1(C[C@H]3CCC(=O)N4CC[C@@H](C1)[C@@H]34)C(=Nc1ccccc1C)N2 was read as Pf apPOL block -5 and mHTT-CaM PPI inh 48.
O=C1[C@H]2CCC=C[C@H]2[C@H](c2ccccc2Br)N1Cc1ccccc1 was read as Pf apPOL block 8 and mHTT-CaM PPI inh 46.
For Cc1ccnc(NC(c2ccc3c(c2)OCO3)c2ccc3cccnc3c2O)c1 (configuration not stated) the results were Pf apPOL block 1 and mHTT-CaM PPI inh 99*.
Screening Cc1ccc(S(=O)(=O)N=C(Nc2ccccn2)c2ccccc2)cc1 returned Pf apPOL block 4 and mHTT-CaM PPI inh -1.
O=[N+]([O-])c1cccc2c1NC(c1ccccc1Br)C1CC=CC21 (configuration not stated) was read as Pf apPOL block -1 and mHTT-CaM PPI inh 63*.
Screening O=[N+]([O-])c1ccc2[nH]c3c(c2c1)CCCC3NC1CCN(CCc2ccccc2)CC1 (configuration not stated) returned Pf apPOL block -1 and mHTT-CaM PPI inh 100*.
Cc1c(Cl)cccc1Nc1nc(-c2ccccn2)cs1 was read as Pf apPOL block 1 and mHTT-CaM PPI inh 100*.
`O=C(c1ccccc1Cl)N1CCN(c2nc(CN3CCOCC3)cs2)CC1` gave Pf apPOL block 2 and mHTT-CaM PPI inh 4.
`C=CCN1C(=O)/C(=C2\SC(N3CC(C)OC(C)C3)=NC2=O)c2cc(Br)ccc21` (configuration not stated) gave mHTT-CaM PPI inh 54*.
`Cn1ccnc1SCC(=O)N1c2ccccc2C(C)(c2ccc(Cl)cc2)CC1(C)C` (configuration not stated) gave Pf apPOL block 5 and mHTT-CaM PPI inh 61*.
COc1ccc(Nc2nc(-c3cccc([N+](=O)[O-])c3)cs2)cc1 was read as Pf apPOL block 2 and mHTT-CaM PPI inh 84*.
For CC(C)n1c(=O)c2c(ncn2Cc2ccc(F)cc2)n(-c2ccc(F)c(F)c2)c1=O the results were Pf apPOL block -8 and mHTT-CaM PPI inh 23.
Cn1nc(COc2ccccc2)c2c1CCN(Cc1ccco1)C2 was read as Pf apPOL block 3 and mHTT-CaM PPI inh 14.
`O=C(CC1(O)C(=O)N(Cc2ccc(Cl)cc2)c2ccccc21)c1ccc([N+](=O)[O-])cc1` (configuration not stated) gave Pf apPOL block -9 and mHTT-CaM PPI inh 86*.
`CCOc1ccc2oc(C)c(C(=O)Nc3ccc(N(C)C(C)=O)cc3)c2c1` gave Pf apPOL block -12 and mHTT-CaM PPI inh 6.
For CC12CCC(C(=O)Nc3ccc4c(c3)OCO4)(C(=O)C1=O)C2(C)C (configuration not stated) the results were Pf apPOL block -1 and mHTT-CaM PPI inh 7.
Screening CCOC(=O)c1cc(C)nn1C1CCN(C(=O)c2ccc(F)cc2F)CC1 returned Pf apPOL block -3 and mHTT-CaM PPI inh -4.
`Cc1ccccc1/C=C1\Sc2ccccc2N(CC(=O)NC2CCCCC2)C1=O` gave Pf apPOL block 2 and mHTT-CaM PPI inh 1.
Screening CC(=O)Nc1ccc(N2C(=O)CC(NCCc3ccccn3)C2=O)cc1 (configuration not stated) returned Pf apPOL block -15 and mHTT-CaM PPI inh 54*.
O=[N+]([O-])c1ccc(Cl)c(S(=O)(=O)Nc2ccc3oc4c(c3c2)CCCC4)c1 was read as Pf apPOL block 22 and mHTT-CaM PPI inh 68*.
`O=C(NCCc1c[nH]c2ccccc12)c1cc(-c2ccc(F)cc2)c[nH]1` gave Pf apPOL block -8 and mHTT-CaM PPI inh 13.
For Cc1cc(OCC(=O)NC(C)C)ccc1Cl the results were Pf apPOL block 2 and mHTT-CaM PPI inh 90*.
Screening Cc1ccc(CNC(=O)N2CC3CCCN3c3ccccc32)cc1 (configuration not stated) returned Pf apPOL block -3 and mHTT-CaM PPI inh 57*.
For O=C(Nc1ccccc1Cl)N1CCC2(CC1)Nc1cc(F)ccc1-n1cccc12 the results were Pf apPOL block -1 and mHTT-CaM PPI inh 34.
Screening O=C(NCc1ccccc1F)c1cc2n(n1)C(C(F)(F)F)CC(c1ccco1)N2 (configuration not stated) returned Pf apPOL block -3 and mHTT-CaM PPI inh -3.
`CC1C(=O)N(Cc2cn(Cc3ccco3)nn2)CCS(=O)(=O)N1Cc1ccc(-c2ccc(F)cc2Cl)cc1` (configuration not stated) gave Pf apPOL block 4 and mHTT-CaM PPI inh 81*.
For NS(=O)(=O)c1ccc(NC(=O)CC(CC(=O)O)c2ccccc2)cc1 (configuration not stated) the results were Pf apPOL block 4.
For CCOc1ccc(-c2[nH]nc3c2C(c2ccc(F)cc2)C(C#N)=C(N)O3)c(OCC)c1 (configuration not stated) the results were Pf apPOL block 1 and mHTT-CaM PPI inh 29.
COc1cc([N+](=O)[O-])ccc1N1C(=O)C2C3c4ccccc4C(C)(c4ccccc43)C2C1=O (configuration not stated) was read as Pf apPOL block 3 and mHTT-CaM PPI inh 30.
O=C(CN1CCOCC1)N1N=C(c2ccccc2)CC1c1ccc(Cl)cc1 (configuration not stated) was read as Pf apPOL block -3 and mHTT-CaM PPI inh 39.

High-throughput results: PubChem BioAssay, University of Kansas High Throughput Screening Laboratory
